Laboratory results reported in PubChem BioAssay (NCATS).
Inconclusive results are not listed. A call without a number means that no potency is given here. Activity calls are given as the source filed them. Calls come from the whole dose curve; as a rule, active = well fitted cell-killing curve with a large enough effect; inconclusive = small, poorly fitted or top-dose-only effect, or effect the other way; inactive = no such curve, though single readings can be large or run the other way.

Assay: Quantitative High-Throughput drug screen in 47 multiple myeloma cell lines against the NCATS MIPE library collection: RPMI8226_ATCC cell viability assay (AID 1919871); note: nearly all actives have a fitted effect of over 30% in size
Conditions: RPMI8226 myeloma viability, CellTiter-Glo ATP luminescence, 48 h; series mostly up to 45.8 µM
Outline: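 500 cells/well; MIPE 4.0 drugs pin-transferred; 48 h, 37C, 5% CO2. CellTiter-Glo, 5 min RT, luminescence. Controls: DMSO 100%, media 0%.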
Potency is the fitted concentration of half-maximal effect.

Row | Structure (SMILES) | Potency
1 | C[C@]12CCC(=O)C=C1CC[C@@H]1[C@H]3CC[C@](C)(O)[C@@]3(C)CC[C@@H]12 | 38.2 µM (active)
2 | C[C@]12CC[C@@H]3c4ccc(OC(=O)N(CCCl)CCCl)cc4CC[C@H]3[C@@H]1CC[C@@H]2OP(=O)(O)O | inactive
3 | CN1C(=O)COc2c(C(=O)NC3CN4CCC3CC4)cc(Cl)cc21 (centres undefined) | inactive
4 | CC(C)C[C@H](CN)CC(=O)O | inactive
5 | CCC1(c2ccc(N)cc2)CCC(=O)NC1=O (centres undefined) | inactive
6 | C[C@]12CC[C@H]3[C@@H](CC[C@@]45O[C@H]4C(O)=C(C#N)C[C@]35C)[C@H]1CC[C@H]2O | inactive
7 | CC(NC(C)(C)C)C(=O)c1cccc(Cl)c1 (centres undefined) | 20.9 µM (active)
8 | C[C@](O)(CS(=O)(=O)c1ccc(F)cc1)C(=O)Nc1ccc(C#N)c(C(F)(F)F)c1 | inactive
9 | CC(C)c1cccc(C(C)C)c1O | inactive
